# Data from PubChem BioAssay (Tox21).
# Records with an inconclusive call do not appear. Entries that show only a call come without a potency. Unmarked numbers belong to inactive results. The source made the active and inactive calls. Unless noted, calls follow the shape of the dose curve; as a rule, active = well fitted curve in the direction sought with a large enough effect in the repeat runs; inconclusive = weak or mixed curves; inactive = no such curve, though single readings can be large; an effect the other way counts as inactive or inconclusive.
# How the values were obtained:
# [1] = qHTS assay to identify small molecule agonists of the peroxisome proliferator-activated receptor delta (PPARd) signaling pathway - cell viability counter screen (AID 743211); also: nearly all actives have a fitted effect of over 55% in size
# Procedure, shortened: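 Viability of GeneBLAzer PPARd UAS-bla HEK293H cells was assessed after 17 h compound incubation at 37C, using CellTiter-Glo reagent added after the reporter read and luminescence recorded 30 min later.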
# [2] = target: Peroxisome proliferator-activated receptor delta (Homo sapiens) (UniProt Q03181); test: qHTS assay to identify small molecule agonists of the peroxisome proliferator-activated receptor delta (PPARd) signaling pathway (AID 743212; calls by dose curve;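 also: HEK293H cells with PPARd UAS beta-lactamase reporter GeneBLAzer system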)
# Chain of Peroxisome proliferator-activated receptor delta (Homo sapiens) (Q03181 whole entry, looked up): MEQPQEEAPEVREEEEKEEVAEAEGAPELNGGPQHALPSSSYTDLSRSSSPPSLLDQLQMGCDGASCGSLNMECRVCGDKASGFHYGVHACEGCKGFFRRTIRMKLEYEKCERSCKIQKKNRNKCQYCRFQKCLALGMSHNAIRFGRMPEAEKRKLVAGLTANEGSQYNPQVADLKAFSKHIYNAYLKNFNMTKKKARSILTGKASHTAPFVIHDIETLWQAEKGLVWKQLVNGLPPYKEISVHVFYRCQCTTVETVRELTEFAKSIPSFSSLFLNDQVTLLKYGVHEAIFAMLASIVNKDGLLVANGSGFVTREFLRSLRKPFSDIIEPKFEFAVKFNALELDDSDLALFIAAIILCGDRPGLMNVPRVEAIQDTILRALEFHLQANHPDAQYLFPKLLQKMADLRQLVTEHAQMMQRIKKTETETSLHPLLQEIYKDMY
# Procedure, shortened: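 Beta-lactamase reporter read by fluorescence (LiveBLAzer B/G FRET, 2 h, room temperature). Test agents, in DMSO, incubated at 37 C with PPARd-bla HEK293H cells.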
# [3] = target: Bile acid receptor (Homo sapiens) (UniProt Q96RI1); test: qHTS assay to identify small molecule antagonists of the farnesoid-X-receptor (FXR) signaling pathway (AID 743217; active = well fitted inhibition curve with a large enough effect in the signal ratio in the repeat runs, not every such curve was filed as active; the % refers to the signal ratio)
# Chain of Bile acid receptor (Homo sapiens) (Q96RI1 whole entry, looked up): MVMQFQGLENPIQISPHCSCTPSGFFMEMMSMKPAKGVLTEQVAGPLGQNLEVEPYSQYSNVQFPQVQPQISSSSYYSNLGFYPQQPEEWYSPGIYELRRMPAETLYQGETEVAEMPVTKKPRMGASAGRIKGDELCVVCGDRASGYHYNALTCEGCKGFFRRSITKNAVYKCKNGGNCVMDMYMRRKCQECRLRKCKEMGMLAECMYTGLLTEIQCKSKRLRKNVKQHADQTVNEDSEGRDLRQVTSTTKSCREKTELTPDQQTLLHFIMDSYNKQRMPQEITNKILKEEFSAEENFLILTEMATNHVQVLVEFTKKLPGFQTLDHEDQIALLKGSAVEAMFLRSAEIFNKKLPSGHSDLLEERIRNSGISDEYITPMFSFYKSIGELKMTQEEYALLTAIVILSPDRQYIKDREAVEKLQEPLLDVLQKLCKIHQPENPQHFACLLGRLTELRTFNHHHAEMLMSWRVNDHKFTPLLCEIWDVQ
# Procedure, shortened: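 FRET fluorescence after 2 h room-temperature LiveBLAzer loading gives the readout. Prior step: FXR-bla HEK 293T cells, seeded and incubated 5 h, received test compounds plus 50 uM final CDCA for 16 h at 37 °C.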
# [4] = qHTS assay to identify small molecule agonists of the farnesoid-X-receptor (FXR) signaling pathway - cell viability counter screen (AID 743218); also: nearly all actives have a fitted effect of over 45% in size
# Procedure, shortened: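 Readout: CellTiter-Glo luminescence, 30 min RT, multiplexed after the FXR-bla FRET reading. HEK 293T FXR-UAS-bla cells received compound 5 h post-plating and were incubated 16 h at 37 C.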
# [5] = target: Bile acid receptor (Homo sapiens) (UniProt Q96RI1); test: qHTS assay to identify small molecule agonists of the farnesoid-X-receptor (FXR) signaling pathway (AID 743220; active = well fitted activation curve with a large enough effect in the signal ratio in the repeat runs, not every such curve was filed as active; the % refers to the signal ratio)
# Procedure, shortened: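 FXR-UAS-bla HEK 293T cells carrying a UAS-driven beta-lactamase reporter were plated for 5 h at 37C/5% CO2, then exposed to DMSO-dissolved Tox21 10K compounds for 16 h at 37C. A LiveBLAzer B/G FRET substrate was loaded for 2 h at room temperature before fluorescence reading.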
# [6] = qHTS assay to identify small molecule antagonists of the farnesoid-X-receptor (FXR) signaling pathway - cell viability counter screen (AID 743221; active = well fitted cell-killing curve with a large enough effect in the repeat runs, not every such curve was filed as active; also: nearly all actives have a fitted effect of over 50% in size; also: potency is read from the fitted curve at half-maximal effect)
# Procedure, shortened: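 Quantitative HTS of the Tox21 10K library run in parallel with the beta-lactamase reporter read. HEK 293T cells carrying a UAS-driven bla reporter got compound and 50 uM CDCA (final) for 16 h; ATP-based luminescence followed.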
# [7] = qHTS assay to identify small molecule agonists of the vitamin D receptor (VDR) signaling pathway - cell viability counter screen (AID 743224); also: series mostly up to about 63 µM; nearly all actives have a fitted effect of over 50% in size
# Procedure, shortened: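 In parallel with the bla FRET readout, cytotoxicity toward VDR-bla cells after 16 h compound exposure was assessed by CellTiter-Glo, with luminescence recorded after a 30 min room-temperature incubation.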
# [8] = qHTS assay to identify small molecule antagonists of the vitamin D receptor (VDR) signaling pathway - cell viability counter screen (AID 743225); also: nearly all actives have a fitted effect of over 50% in size
# Procedure, shortened: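 Cells (VDR-UAS-bla HEK 293T) are plated, rested 4 h at 37C, dosed with compound and 3 nM final 1-alpha,25-dihydroxy vitamin D3, and incubated 16 h. Viability is taken from CellTiter-Glo luminescence in the reporter wells.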
# [9] = qHTS assay to identify small molecule agonists of the NFkB signaling pathway (AID 1159509; active = well fitted curve in the direction sought with a large enough effect in the signal ratio in the repeat runs, not every such curve was filed as active; the % refers to the signal ratio; also: series mostly up to about 61 µM)
# Procedure, shortened: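 Beta-lactamase reporter assay run in quantitative high-throughput format on an NF-kB-responsive ME-180 line, with 5 hr compound treatment and a FRET-based blue/green fluorescence readout.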
# [10] = qHTS assay to identify small molecule agonists of the NFkB signaling pathway - cell viability counter screen (AID 1159515; calls by dose curve; also: nearly all actives have a fitted effect of over 55% in size; also: potency is read from the fitted curve at half-maximal effect)
# Procedure, shortened: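 Plate 2,000 NFkB-bla ME-180 cells/well; incubate overnight. Add compounds, 5 hr at 37 C. Add FRET substrate, 1.5 hr RT. Add CellTiter-Glo, 30 min RT; read luminescence.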
# [11] = qHTS assay to identify small molecule antagonists of the retinoid-related orphan receptor gamma (ROR-gamma) signaling pathway - cell viability counter screen (AID 1159520); also: nearly all actives have a fitted effect of over 50% in size; also: potency is read from the fitted curve at half-maximal effect
# Procedure, shortened: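 Tet-on ROR gamma CHO cells (1,000/well) were plated 4 hr, given compounds in DMSO for 2 hr at 37 C, then induced with 1 uM final doxycycline for 16 hr. Viability was read as ATP by CellTiter-Glo luminescence after 30 min.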
# [12] = target: Nuclear receptor ROR-gamma (Homo sapiens) (UniProt P51449); test: qHTS assay to identify small molecule antagonists of the retinoid-related orphan receptor gamma (ROR-gamma) signaling pathway (AID 1159521)
# Procedure, shortened: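 RORγ antagonism is scored from reduced reporter luminescence in Tet-on CHO cells. Induction used 1 uM final doxycycline hyclate for 16 h at 37 C, following a 2 h compound exposure.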
# [13] = qHTS assay to identify small molecule agonists of the AP-1 signaling pathway - cell viability counter screen (AID 1159525; calls by dose curve; also: nearly all actives have a fitted effect of over 55% in size)
# Procedure, shortened: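 Each titration point was normalised to DMSO and tetra n-octyl ammonium bromide controls. The read was Cell Titer Glo luminescence after 30 min at RT, following 5 h compound exposure of ME-180 AP-1-bla cells at 37 °C.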
# [14] = qHTS assay to identify small molecule agonists of the AP-1 signaling pathway (AID 1159526; calls by dose curve)
# [15] = qHTS assay to identify small molecule antagonists of the peroxisome proliferator-activated receptor delta (PPARd) signaling pathway - cell viability counter screen (AID 743213); also: nearly all actives have a fitted effect of over 50% in size
# Procedure, shortened: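 CellTiter-Glo was added to PPARd-bla HEK293H wells following 17 h compound treatment in the presence of 300 nM L165041. Luminescence was recorded after 30 min at room temperature.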
# [16] = target: Peroxisome proliferator-activated receptor delta (Homo sapiens) (UniProt Q03181); test: qHTS assay to identify small molecule antagonists of the peroxisome proliferator-activated receptor delta (PPARd) signaling pathway (AID 743215; active = well fitted inhibition curve with a large enough effect in the signal ratio in the repeat runs, not every such curve was filed as active; the % refers to the signal ratio;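 also: cells stimulated with agonist L165041 at 300 nM final during compound exposure; series mostly up to about 62 µM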)
# Procedure, shortened: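 Fluorescence from cleaved LiveBLAzer B/G FRET substrate (2 h, room temperature) reports PPARd-driven beta-lactamase in HEK293H UAS-bla cells. Cells had been treated 17 h at 37 C with compound plus 300 nM final L165041.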
# [17] = target: Vitamin D3 receptor (Homo sapiens) (UniProt P11473); test: qHTS assay to identify small molecule agonists of the vitamin D receptor (VDR) signaling pathway (AID 743222; calls by dose curve)
# Chain of Vitamin D3 receptor (Homo sapiens) (P11473 whole entry, looked up): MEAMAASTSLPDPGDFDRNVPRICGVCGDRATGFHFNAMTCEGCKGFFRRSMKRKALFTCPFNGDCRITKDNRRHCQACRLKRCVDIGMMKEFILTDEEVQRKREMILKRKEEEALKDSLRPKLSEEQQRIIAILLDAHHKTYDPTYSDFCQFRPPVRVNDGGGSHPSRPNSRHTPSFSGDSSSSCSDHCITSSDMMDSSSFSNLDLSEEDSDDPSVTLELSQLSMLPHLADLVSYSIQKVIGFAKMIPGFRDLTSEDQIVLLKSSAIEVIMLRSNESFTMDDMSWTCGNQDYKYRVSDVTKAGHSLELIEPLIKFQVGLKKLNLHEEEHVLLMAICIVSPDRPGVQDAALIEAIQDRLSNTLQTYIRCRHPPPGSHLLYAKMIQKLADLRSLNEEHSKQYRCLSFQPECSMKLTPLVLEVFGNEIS
# Procedure, shortened: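 Following 4 h attachment at 37C, VDR-bla cells (2,000 per well) received DMSO-dissolved compounds or controls. After 16 h incubation, LiveBLAzer B/G FRET substrate was added and fluorescence read 2 h later at room temperature.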
# [18] = target: Vitamin D3 receptor (Homo sapiens) (UniProt P11473); test: qHTS assay to identify small molecule antagonists of the vitamin D receptor (VDR) signaling pathway (AID 743223; active = well fitted inhibition curve with a large enough effect in the signal ratio in the repeat runs, not every such curve was filed as active; the % refers to the signal ratio)
# Procedure, shortened: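 Fluorescence from LiveBLAzer B/G FRET substrate, read after 2 h at room temperature, reflects beta-lactamase reporter activity in VDR-bla cells treated 16 h at 37C with compounds and agonist 1alpha,25-dihydroxyvitamin D3 (3 nM final).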
# [19] = qHTS assay to identify small molecule agonists of the endoplasmic reticulum stress response signaling pathway - cell viability counter screen (AID 1159517; calls by dose curve)
# Procedure, shortened: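 Cytotoxicity of test compounds toward ESRE-bla HeLa cells was assessed after 5 hr exposure. The luminescent CellTiter-Glo signal was measured 30 min after reagent addition.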
# [20] = qHTS assay to identify small molecule agonists of the endoplasmic reticulum stress response signaling pathway (AID 1159516; active = well fitted activation curve with a large enough effect in the signal ratio in the repeat runs, not every such curve was filed as active; the % refers to the signal ratio)
# Procedure, shortened: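 Beta-lactamase expression from the ER stress response element in HeLa reporter cells is quantified with the LiveBLAzer B/G FRET substrate, read at 405 nm excitation after 2 hr at room temperature, following 5 hr compound treatment at 37 C.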
Structure (SMILES),Potency [1],outcome [2],outcome [3],Potency [4],Potency [5],Potency [6],Potency [7],Potency [8],outcome [9],Potency [10],Potency [11],Potency [12],Potency [13],outcome [14],Potency [15],Potency [16],outcome [17],outcome [18],Potency [19],Potency [20]
Cc1ccc(Nc2c(F)cccc2Cl)c(CC(=O)O)c1,inactive,inactive,inactive,inactive,inactive,inactive,inactive,inactive,inactive,inactive,inactive,inactive,inactive,inactive,,,,,,
CCCCCCC(O)CCOC(C)=O (stereo unspecified),,inactive,inactive,inactive,inactive,inactive,,inactive,inactive,inactive,inactive,inactive,inactive,inactive,inactive,inactive,inactive,,,
C/C(C=O)=C\c1ccccc1,inactive,inactive,,inactive,,inactive,inactive,inactive,inactive,inactive,inactive,inactive,inactive,inactive,inactive,inactive,inactive,inactive,,
COc1ccc(C2C(=O)c3ccccc3C2=O)cc1,,inactive,,inactive,,inactive,,inactive,inactive,inactive,,inactive,,inactive,inactive,inactive,inactive,,,
CCC(C)(C)C(=O)O,inactive,inactive,inactive,inactive,inactive,inactive,inactive,inactive,inactive,inactive,inactive,inactive,inactive,inactive,inactive,inactive,inactive,inactive,,
C=C(C)c1ccccc1,inactive,inactive,inactive,inactive,inactive,inactive,inactive,inactive,inactive,inactive,inactive,,inactive,inactive,inactive,inactive,inactive,inactive,,
CS(=O)(=O)c1ccc([C@@H](C[C@H]2CCC(=O)C2)C(=O)Nc2cnccn2)cc1Cl,,inactive,,inactive,,inactive,,,inactive,inactive,,inactive,inactive,inactive,,,inactive,,,
COc1ccc(C(=O)NCc2ccc(OCCN(C)C)cc2)cc1OC,inactive,inactive,,inactive,,inactive,inactive,inactive,inactive,inactive,,inactive,inactive,inactive,inactive,inactive,inactive,inactive,,
CCCOC(=O)c1c(Cl)c(Cl)c(Cl)c(Cl)c1C(=O)OCCC,inactive,inactive,,,,inactive,inactive,,inactive,inactive,inactive,,inactive,,inactive,inactive,inactive,,,
CCCCCc1ccco1,,inactive,,inactive,inactive,inactive,,,inactive,inactive,,inactive,inactive,inactive,inactive,inactive,inactive,,inactive,
CC[C@H]1OC(=O)[C@H](C)[C@@H](O[C@H]2C[C@@](C)(OC)[C@@H](O)[C@H](C)O2)[C@H](C)[C@@H](O[C@@H]2O[C@H](C)C[C@H](N(C)C)[C@H]2O)[C@](C)(O)C[C@@H](C)C(=O)[C@H](C)[C@@H](O)[C@]1(C)O,,,,inactive,,inactive,inactive,inactive,inactive,inactive,inactive,inactive,inactive,inactive,inactive,,inactive,inactive,,
CCN(Cc1cccc(S(=O)(=O)O)c1)c1ccc(C(=C2C=CC(=[N+](CC)Cc3cccc(S(=O)(=O)O)c3)C=C2)c2ccccc2S(=O)(=O)[O-])cc1,,inactive,inactive,inactive,inactive,13.9 µM (active),,,inactive,34.8 µM (active),9.72 µM (active),,,,inactive,inactive,inactive,inactive,,
CC(C)c1ccc(C(=O)N=C(N)N)cc1S(C)(=O)=O,,inactive,,inactive,,inactive,inactive,inactive,inactive,inactive,,inactive,inactive,inactive,inactive,inactive,inactive,inactive,inactive,
CC(=O)OCC(=O)[C@@]1(OC(C)=O)[C@@H](C)C[C@H]2[C@@H]3C[C@H](F)C4=CC(=O)C=C[C@]4(C)[C@@]3(F)[C@@H](O)C[C@@]21C,,,,inactive,,inactive,inactive,inactive,inactive,inactive,inactive,inactive,,inactive,inactive,inactive,,,,
CCSC(=O)N(CC)CC,inactive,inactive,,inactive,,inactive,inactive,inactive,inactive,inactive,inactive,inactive,inactive,inactive,inactive,inactive,inactive,,,
CSCC[C@H](NC(=O)[C@H](Cc1c[nH]c2ccccc12)NC(=O)CCNC(=O)OC(C)(C)C)C(=O)N[C@@H](CC(=O)O)C(=O)N[C@@H](Cc1ccccc1)C(N)=O,inactive,inactive,inactive,inactive,inactive,inactive,inactive,inactive,inactive,inactive,,inactive,inactive,inactive,inactive,inactive,,,,
C=CCOC(=O)COCCC(C)C,,inactive,,,,inactive,inactive,inactive,,inactive,inactive,inactive,inactive,inactive,inactive,inactive,,,,
O=C(O)CNC(=O)c1ccccc1I,inactive,inactive,inactive,inactive,,inactive,inactive,inactive,,inactive,inactive,inactive,,inactive,inactive,inactive,inactive,,inactive,
O=C(O)CO,inactive,inactive,,inactive,,inactive,inactive,inactive,,inactive,inactive,inactive,inactive,inactive,inactive,inactive,inactive,,,inactive
